“And” between values parts separate entries of the source, which are not always exact repeats. Equal entries are not always repeated. About 2,000 (36%) of roughly 5,500 compounds were called active. About 18% were inconclusive and are not listed. Rule as the data show it: active = normalized growth mostly below about 0.91 (no sharp cut-off); inconclusive = no clear call, values can overlap the other calls; inactive = mostly above about 0.92. The list shows a part of the results.
Test: chemical genetic growth profiling, strain panel (AID 1159580);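 also: tested at 20 µM; growth read once vehicle control cultures reached saturation at 30 °C; 1 = growth at the plate median or of vehicle wells; lower values mean less growth of the strain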
Conditions: S. cerevisiae deletion strains, growth OD

Measured: normalized growth

NC1(C(=O)O)CCCC1
inactive: locus YAL013W, strain DEP1, active compounds read low 1 | locus YAL021C, strain ccr4, active compounds read low 1.01 | locus YAL026C, strain drs2, active compounds read low 1.02 | locus YAL030W, strain snc1, active compounds read low 1.02 | locus YBL061C, strain skt5, active compounds read low 1.01 | locus YBR009C, strain hhf1, active compounds read low 1 | locus YBR021W, strain FUR4, active compounds read low 0.989 | locus YBR023C, strain chs3, active compounds read low 1.02 | locus YBR171W, strain sec66, active compounds read low 1.03 | locus YBR229C, strain ROT2, active compounds read low 1.01 | locus YBR231C, strain swc5, active compounds read low 1.02 | locus YBR279W, strain paf1, active compounds read low 1.01 | locus YCL011C, strain gbp2, active compounds read low 1.02 | locus YCL016C, strain dcc1, active compounds read low 1.01 | locus YCL029C, strain bik1, active compounds read low 1.02 | locus YCL061C, strain MRC1, active compounds read low 1.02 | locus YCL069W, strain vba3, active compounds read low 1.02 | locus YCR088W, strain abp1, active compounds read low 1.02 | locus YDL005C, strain med2, active compounds read low 1.01 | locus YDL035C, strain GPR1, active compounds read low 1.01 | locus YDL040C, strain nat1, active compounds read low 1.01 | locus YDL074C, strain BRE1, active compounds read low 1.02 | locus YDL101C, strain DUN1, active compounds read low 1 | locus YDL134C, strain PPH21, active compounds read low 0.998 | locus YDL185W, strain tfp1, active compounds read low 0.989 | locus YDL192W, strain arf1, active compounds read low 0.998 | locus YDR001C, strain nth1, active compounds read low 1.02 | locus YDR069C, strain doa4, active compounds read low 1.03 | locus YDR101C, strain arx1, active compounds read low 1.01 | locus YDR137W, strain rgp1, active compounds read low 1 | locus YDR150W, strain NUM1, active compounds read low 1.01 | locus YDR159W, strain sac3, active compounds read low 0.995 | locus YDR162C, strain NBP2, active compounds read low 1.01 | locus YDR195W, strain ref2 1.03 | locus YDR297W, strain sur2, active compounds read low 1.01 | locus YDR318W, strain mcm21, active compounds read low 0.996 | locus YDR334W, strain swr1, active compounds read low 1.01 | locus YDR335W, strain msn5, active compounds read low 1.01 | locus YDR388W, active compounds read low 0.998 | locus YDR392W, strain spt3, active compounds read low 1.01 | locus YDR502C, strain sam2, active compounds read low 0.99 | locus YEL003W, strain gim4, active compounds read low 1.02 | locus YEL037C, strain rad23, active compounds read low 1.02 | locus YEL061C, strain CIN8 (second series), active compounds read low 1.02 | locus YEL061C, strain CIN8, active compounds read low 1.01 | locus YER015W, strain faa2, active compounds read low 1.02 | locus YER016W, strain bim1, active compounds read low 1.01 | locus YER110C, active compounds read low 1 | locus YER111C, strain swi4, active compounds read low 1.03 | locus YER155C, strain BEM2 (second series), active compounds read low 1.07 | locus YER155C, strain BEM2, active compounds read low 0.997 | locus YER167W, strain BCK2, active compounds read low 1.01 | locus YFR010W, strain ubp6, active compounds read low 1.02 | locus YGL078C, strain dbp3, active compounds read low 0.989 | locus YGL086W, strain mad1, active compounds read low 0.994 | locus YGL167C, strain pmr1, active compounds read low 1.01 | locus YGL173C, strain kem1, active compounds read low 1.02 | locus YGL227W, strain vid30, active compounds read low 1.02 | locus YGL240W, strain doc1, active compounds read low 1.04 | locus YGL248W, strain PDE1, active compounds read low 1.01 | locus YGL253W, strain hxk2, active compounds read low 1.02 | locus YGR135W, strain pre9, active compounds read low 0.998 | locus YGR252W, strain gcn5, active compounds read low 0.935 | locus YHR013C, strain ard1, active compounds read low 1.07 | locus YHR027C, strain rpn1, active compounds read low 1.01 | locus YHR030C, strain SLT2, active compounds read low 1.01 | locus YHR079C, strain IRE1 (second series), active compounds read low 0.996 | locus YHR079C, strain IRE1, active compounds read low 1.04 | locus YHR094C, strain hxt1, active compounds read low 0.998 | locus YHR129C, strain ARP1, active compounds read low 1.01 | locus YHR142W, strain chs7, active compounds read low 1.03 | locus YHR200W, strain rpn10, active compounds read low 0.997 | locus YIL066C, strain RNR3, active compounds read low 1.02 | locus YIL073C, strain SPO22, active compounds read low 1.02 | locus YIL125W, strain kgd1, active compounds read low 1 | locus YIR030C, strain dcg1, active compounds read low 1.01 | locus YJL092W, strain hpr5, active compounds read low 1.03 | locus YJL095W, strain BCK1 (second series), active compounds read low 1.01 | locus YJL095W, strain BCK1, active compounds read low 1.01 and 1.02 | locus YJL115W, strain asf1, active compounds read low 1.03 | locus YJL129C, strain trk1, active compounds read low 1.06 | locus YJL134W, strain LCB3, active compounds read low 1.01 | locus YJL154C, strain vps35, active compounds read low 1.02 | locus YJL164C, strain tpk1, active compounds read low 1.02 | locus YJL166W, strain qcr8, active compounds read low 1.02 | locus YJL168C, strain set2, active compounds read low 0.994 | locus YJL187C, strain SWE1 (second series), active compounds read low 1.01 | locus YJR043C, strain POL32, active compounds read low 1 | locus YJR066W, strain TOR1, active compounds read low 0.975

— PubChem BioAssay AID1159580 (chemical genetic matrix, 2015)
